Values joined by “and” are separate entries in the source; they are usually repeats but may differ in a detail not shown here. Equal values may be shown once. Records with an inconclusive call do not appear. The source holds several records for some structures; these can differ, active in one and inactive in another. Active and inactive are the calls of the source. Unless noted, calls follow the shape of the dose curve; as a rule, active = well fitted curve in either direction with a large enough effect (not every such curve was filed as active); inconclusive = small, poorly fitted or top-dose-only effect, or another doubt; inactive = flat fitted curve, though single readings scatter.

The values that follow come from PubChem BioAssay (NCATS).

A short description of assay [1]: AP1 Signaling Pathway (AID 357).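 Also: ME-180 reporter cells stimulated with EGF at its EC50 level; % is scaled to controls: 0 for no effect and ±100 for the full control effect.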 The following applies: ME-180 AP-1-bla reporter, EGF-induced, beta-lactamase ratio, 5 h. The gist of the method:
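In this screen, ME-180 cells in Opti-MEM with 0.5% dialyzed FBS received EC50 EGF and compound titrations for 5 h. AP-1 reporter beta-lactamase was detected via CCF4 ratio, giving AC50 for positive and negative modulators.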

Assay [2] in a line: NFAT Signaling Pathway (AID 444).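 Also: carbachol stimulus at about its EC50 of 1 µM final; % is scaled to controls: 0 for no effect and ±100 for the full control effect.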 The following applies: Jurkat NFAT-bla M1, carbachol, beta-lactamase ratio, 5 h. The gist of the method: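 Jurkat cells with NFAT-driven β-lactamase reporter and co-expressed M1 receptor, stimulated with carbachol (final 1 uM, ~EC50), compound titration, 5 h at 37 °C. CCF4 loaded 1 h at RT; 460/530 nm ratio gave %activity and AC50.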
The nature of assay [3]: Stat Signaling Pathway (AID 446).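 Also: ME-180 cervical cancer cells given 40 pM IL-6 alongside compound; SIE-controlled beta-lactamase reporter measured as 460/530 nm FRET emission ratio; % is scaled to controls: 0 for no effect and ±100 for the full control effect.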 The following applies: ME-180 SIE beta-lactamase reporter, IL-6 stimulated, 5 h. Summed up:
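Reporter line: ME-180 cervical carcinoma, SIE-beta-lactamase. Treatment: compound with 40 pM IL-6, 5 hrs, 37 C, in low-serum OPTI-MEM with 10 mM HEPES pH 7.3. Detection: 460/530 nm fluorescence.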

Assay [4] concerns the target Glucocorticoid receptor (Homo sapiens) (UniProt P04150). The assay can be described thus: GR-GFP Redistribution (AID 450;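 active = compounds whose dose series gives a full or clear partial fitted curve of increased nuclear translocation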; also: potency is read from the fitted curve at half-maximal effect). Particulars: U2OS GR-GFP nuclear translocation, laser cytometry, 2 h.
Assay [5] has the same target. The assay can be described thus: GR-EFC Redistribution (AID 451; calls by dose curve; also: potency is read from the fitted curve at half-maximal effect). Particulars: CHO-K1 GR-EFC translocation, beta-gal luminescence, 2 h. Summed up:
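CHO-K1 cells expressing nuclear EA and GR-ED fragments of b-gal; compounds titrated up to 46 uM final, 2 h at 37 C. GR nuclear translocation read as complemented b-gal luminescence after 1 h RT detection.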

In assay [6] the target is Mitogen-activated protein kinase 10 (Mus musculus) (UniProt Q61831). The assay can be described thus: JNK3 AlphaScreen Assay (AID 530).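 Also: kinase came from lysate of stimulated human HepG2 cells; signal reports phosphorylation of biotinylated GST-cJun 1-79 at Ser73 with 10 µM ATP; % is scaled to controls: 0 for no effect and ±100 for the full control effect.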 The gist of the method:
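qHTS format: compounds tested as titrations against IL-1beta/TNF-alpha-activated HepG2 lysate JNK3 with biotin-GST-cJun substrate and 10 uM ATP at room temperature. Loss of anti-phospho-cJun AlphaScreen signal indicates inhibition.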

Assay [7] deals with 3',5'-cyclic-AMP phosphodiesterase 4B (Homo sapiens) (UniProt Q07343). Description: qHTS Assay for Inhibitors of PDE-IV (AID 607; active = well fitted activation curve with a large enough effect in the main read-out, with a control signal flat, not every such curve was filed as active; also: % of control where 0% means no effect). Summed up: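 Cell-based read-out of cAMP via a modified cyclic nucleotide-gated channel and membrane potential dye (535/590 nm) in HEK293 cells expressing PDE4 endogenously. Compounds tested up to 22.9 uM final; 100 uM RO 20-1724 reference.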
Sequence of 3',5'-cyclic-AMP phosphodiesterase 4B (Homo sapiens) (Q07343 whole entry, looked up): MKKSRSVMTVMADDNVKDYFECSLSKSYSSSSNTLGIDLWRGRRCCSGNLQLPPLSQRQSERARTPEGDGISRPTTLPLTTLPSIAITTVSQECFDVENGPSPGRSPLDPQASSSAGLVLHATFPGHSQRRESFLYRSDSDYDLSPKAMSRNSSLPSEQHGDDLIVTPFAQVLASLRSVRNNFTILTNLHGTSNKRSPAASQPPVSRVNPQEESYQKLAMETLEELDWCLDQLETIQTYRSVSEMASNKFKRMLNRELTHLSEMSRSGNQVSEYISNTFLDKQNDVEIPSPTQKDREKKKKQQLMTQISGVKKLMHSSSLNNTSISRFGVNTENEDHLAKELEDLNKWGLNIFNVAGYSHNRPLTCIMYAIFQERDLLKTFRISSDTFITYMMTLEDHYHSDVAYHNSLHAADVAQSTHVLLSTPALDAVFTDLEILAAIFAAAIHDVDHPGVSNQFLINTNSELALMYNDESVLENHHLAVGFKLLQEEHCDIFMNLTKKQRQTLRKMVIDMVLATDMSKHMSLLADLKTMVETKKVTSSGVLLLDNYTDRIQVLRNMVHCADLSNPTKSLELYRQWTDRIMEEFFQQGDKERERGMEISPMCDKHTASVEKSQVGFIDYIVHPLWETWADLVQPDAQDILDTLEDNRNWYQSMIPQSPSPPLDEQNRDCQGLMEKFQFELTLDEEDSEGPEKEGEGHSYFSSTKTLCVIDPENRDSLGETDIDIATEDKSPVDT
Assay [8] in a line: qHTS Assay for Lipid Storage Modulators (AID 1519; calls by dose curve). Particulars: Drosophila S3 cells, BODIPY lipid droplet/cell ratio, laser cytometry, cells loaded with oleic acid. Summed up: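 Cells seeded at 5,000 per well were treated with compounds over a concentration series and loaded with oleic acid (400 uM, as added). Lipid droplet fluorescence (488 nm excitation, 500-530 nm channel) was read by laser-scanning cytometry and normalized to 20 uM Triacsin C.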

For assay [9], the target named is Cytochrome P450 1A2 (Homo sapiens) (UniProt P05177). Description: p450-cyp1a2 (AID 410; calls by dose curve; also: potency is read from the fitted curve at half-maximal effect). The gist of the method:
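Human CYP1A2 (20nM) demethylated Luciferin-ME at its Km (100uM) in 100mM KPO4. After 10 min compound preincubation, NADPH regeneration ran the reaction 60 min at room temperature. Luciferin was read by luminescence, normalized to 57 uM furafylline.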

The target in assay [10] is ATP-dependent 6-phosphofructokinase (Trypanosoma brucei brucei) (UniProt O15648). The assay can be described thus: qHTS Assay to Find Inhibitors of T. brucei phosphofructokinase: hit validation (AID 492961; active = well fitted curve in the direction sought with a large enough effect; an effect the other way counts as inactive or inconclusive). Summed up: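 Compounds titrated; %activity normalized to 0x and 1x enzyme controls, curve-fitted. Readout: ADP-Glo luminescence after 45 min room-temperature reaction of 1.25 nM PFK, 0.1 mM ATP, 0.5 mM F6P, pH 8.0.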
Sequence of ATP-dependent 6-phosphofructokinase (Trypanosoma brucei brucei) (O15648 whole entry, looked up): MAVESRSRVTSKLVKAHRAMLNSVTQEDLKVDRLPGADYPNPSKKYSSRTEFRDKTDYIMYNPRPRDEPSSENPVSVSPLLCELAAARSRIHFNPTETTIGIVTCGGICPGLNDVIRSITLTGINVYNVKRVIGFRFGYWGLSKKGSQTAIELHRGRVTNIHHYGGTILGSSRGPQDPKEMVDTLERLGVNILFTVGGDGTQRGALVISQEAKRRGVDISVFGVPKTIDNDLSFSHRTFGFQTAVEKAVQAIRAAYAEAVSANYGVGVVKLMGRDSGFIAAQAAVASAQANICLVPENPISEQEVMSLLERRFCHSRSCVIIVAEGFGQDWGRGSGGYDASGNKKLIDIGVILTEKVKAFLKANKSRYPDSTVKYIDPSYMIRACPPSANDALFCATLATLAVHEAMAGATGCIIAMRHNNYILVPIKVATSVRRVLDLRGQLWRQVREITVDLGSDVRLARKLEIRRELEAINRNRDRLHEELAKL

Assay [11] deals with Ubiquitin carboxyl-terminal hydrolase 1 (Homo sapiens) (UniProt O94782). Description: Inhibitors of USP1/UAF1: Pilot qHTS (AID 504865; active = well fitted curve in the direction sought with a large enough effect; an effect the other way counts as inactive or inconclusive;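 also: rhodamine fluorescence freed from ubiquitin-rhodamine substrate followed over time; top concentration of the series differs between compounds; % is scaled to controls: 0 for no effect and ±100 for the full control effect; nearly all actives have a fitted effect of over 35% in size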). Summed up: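 USP1/UAF1 complex at 1 nM preincubated 15 min at room temperature with compound, then Ub-Rho substrate added at 150 nM final. Fluorescence (480/540 nm) read kinetically in 50 mM HEPES pH 7.8, 0.5 mM EDTA, 1 mM TCEP, 0.1 mg/ml BSA, 0.01% Tween-20.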
Sequence of Ubiquitin carboxyl-terminal hydrolase 1 (Homo sapiens) (O94782 whole entry, looked up): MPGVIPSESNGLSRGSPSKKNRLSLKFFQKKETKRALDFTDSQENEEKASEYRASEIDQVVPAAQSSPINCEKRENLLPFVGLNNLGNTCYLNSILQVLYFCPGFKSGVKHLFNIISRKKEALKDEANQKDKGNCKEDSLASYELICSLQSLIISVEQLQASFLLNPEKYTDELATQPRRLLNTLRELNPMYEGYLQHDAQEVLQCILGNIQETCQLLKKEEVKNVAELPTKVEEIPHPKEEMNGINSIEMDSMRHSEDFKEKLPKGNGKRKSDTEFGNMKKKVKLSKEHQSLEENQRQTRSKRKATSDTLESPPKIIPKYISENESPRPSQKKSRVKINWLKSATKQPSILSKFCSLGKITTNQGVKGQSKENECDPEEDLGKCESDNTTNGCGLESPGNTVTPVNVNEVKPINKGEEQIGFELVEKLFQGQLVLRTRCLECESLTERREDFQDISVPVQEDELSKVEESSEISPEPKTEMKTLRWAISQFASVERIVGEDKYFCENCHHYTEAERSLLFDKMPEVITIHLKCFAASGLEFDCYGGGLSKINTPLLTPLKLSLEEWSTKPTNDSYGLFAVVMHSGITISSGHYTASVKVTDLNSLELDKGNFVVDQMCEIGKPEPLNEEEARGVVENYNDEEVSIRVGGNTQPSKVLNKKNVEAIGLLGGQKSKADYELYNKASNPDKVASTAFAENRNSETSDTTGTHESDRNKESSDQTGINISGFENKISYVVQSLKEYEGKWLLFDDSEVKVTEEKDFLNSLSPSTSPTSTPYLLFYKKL

Assay [12] deals with Luciferin 4-monooxygenase (Photinus pyralis) (UniProt P08659). Description: Biochemical firefly luciferase enzyme assay for NPC (AID 624030; active = well fitted curve in the direction sought with a large enough effect; an effect the other way counts as inactive or inconclusive;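 also: purified P. pyralis luciferase at 10 nM with luciferin and ATP substrate; 0% = DMSO and -100% = full luciferase inhibition by PTC124 control; nearly all actives have a fitted effect of over 70% in size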). Summed up: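 Purified P. pyralis luciferase at 10 nM in 50 mM Tris Acetate (final), luminescence read within 5 minutes of enzyme addition to compounds. Activity normalised to PTC124 versus DMSO; concentration-response curves classed by r2, magnitude and activity.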
Sequence of Luciferin 4-monooxygenase (Photinus pyralis) (P08659 whole entry, looked up): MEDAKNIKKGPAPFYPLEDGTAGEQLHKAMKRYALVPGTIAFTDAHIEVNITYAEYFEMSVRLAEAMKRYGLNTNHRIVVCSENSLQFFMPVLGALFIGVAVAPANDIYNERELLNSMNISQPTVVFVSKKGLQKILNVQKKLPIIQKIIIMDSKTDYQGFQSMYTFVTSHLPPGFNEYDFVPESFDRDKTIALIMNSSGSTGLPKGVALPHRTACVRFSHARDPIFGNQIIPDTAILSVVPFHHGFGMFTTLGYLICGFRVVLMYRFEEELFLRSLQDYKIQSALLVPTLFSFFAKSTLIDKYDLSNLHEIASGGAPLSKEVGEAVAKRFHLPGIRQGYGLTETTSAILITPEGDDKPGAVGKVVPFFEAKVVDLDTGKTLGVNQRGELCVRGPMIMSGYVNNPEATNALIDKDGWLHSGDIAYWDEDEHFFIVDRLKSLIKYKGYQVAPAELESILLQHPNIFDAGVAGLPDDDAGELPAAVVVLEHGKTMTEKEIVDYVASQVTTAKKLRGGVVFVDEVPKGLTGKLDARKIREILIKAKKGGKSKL

Assay [13] can be described thus: qHTS profiling for inhibitors of Plasmodium falciparum proliferation (AID 504749; active = well fitted curve in the direction sought with a large enough effect; an effect the other way counts as inactive or inconclusive;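 also: 0% = DMSO vehicle and full inhibition = artemisinin control; nearly all actives have a fitted effect of over 60% in size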). The following applies: P. falciparum in erythrocytes, SYBR Green DNA, 72 h. Summed up: (§1)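 Readout was DNA-dye fluorescence from lysed cultures, ex 485/em 535 nm. Parasitized red cells had grown 72 h with compound; data scaled between 0.29 uM artemisinin and DMSO wells and corrected using vehicle-only plates.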

A further assay deals with AS120. Described as above. Particulars: P. falciparum in erythrocytes, SYBR Green DNA, 72 h; series mostly up to 28.7 µM. Summed up:
as §1

A further assay relates to CP238. The description is as above. The following applies: P. falciparum in erythrocytes, SYBR Green DNA, 72 h; series mostly up to 12.8 µM. The gist of the method:
as §1

A further assay has as its system CP265. The description is as above. The following applies: P. falciparum in erythrocytes, SYBR Green DNA, 72 h; series mostly up to 12.8 µM. The gist of the method: as §1
The subject of another assay is FAB9. The assay is described as above. The following applies: P. falciparum in erythrocytes, SYBR Green DNA, 72 h; series mostly up to 12.8 µM. Summed up:
as §1

Assay [14] has as its target Pyruvate kinase (Leishmania mexicana) (UniProt Q27686). The assay can be described thus: qHTS Validation Assay for Inhibitors of Leishmania Mexicana Pyruvate Kinase (AID 945; active = well fitted curve in the direction sought with a large enough effect; an effect the other way counts as inactive or inconclusive;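 also: 0% = DMSO only neutral control wells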). Summed up: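 Purified LmPYK (E451W mutant, 0.2 nM) was incubated 1 h at room temperature with 0.5 mM PEP and 0.1 mM ADP in 50 mM imidazole pH 7.2, 50 mM KCl, 7 mM MgCl2; ATP formed was read by PKLight luminescence, normalized to DMSO wells.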

The target in assay [15] is Alpha-galactosidase A (Homo sapiens) (UniProt P06280). Description: Counterscreen for Glucocerebrosidase Inhibitors: qHTS Assay for Human alpha-Galactosidase at pH 4.5 (AID 992; active = well fitted curve in the direction sought with a large enough effect; an effect the other way counts as inactive or inconclusive; also: 0% is about no effect). The gist of the method:
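Quantitative HTS: compounds tested from 0.7 nM up to 77 uM against 2 nM enzyme with 80 uM 4-MU alpha-D-galactopyranoside. The 20 min room-temperature reaction is stopped with 1M NaOH/1M glycine, pH 10.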

For assay [16], the target named is alpha-glucosidase (Oryza sativa, rice) (UniProt Q653V4). The assay can be described thus: Counterscreen for Glucocerebrosidase Inhibitors: qHTS Assay for Rice alpha-Glucosidase at pH 5.0 (AID 997; active = well fitted curve in the direction sought with a large enough effect; an effect the other way counts as inactive or inconclusive;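 also: 0% = full activity with enzyme and -100% = basal without enzyme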). Summed up:
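Rice alpha-glucosidase (4 nM final) with 400 uM 4-methylumbelliferyl-alpha-D-glucopyranoside in citrate buffer pH 5.0, 20 min at room temperature, stopped at pH 10; fluorescence 365/440 nm, compounds 0.7 nM–77 uM, AC50 from Hill fits.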

Setting [17] is: at 7.69 µM (top of the series) unless noted.
[18] abbreviates: measured here: cell count channel max response.
[19] abbreviates: measured here: lipid channel max response.

Sequence of Glucocorticoid receptor (Homo sapiens) (P04150 whole entry, looked up): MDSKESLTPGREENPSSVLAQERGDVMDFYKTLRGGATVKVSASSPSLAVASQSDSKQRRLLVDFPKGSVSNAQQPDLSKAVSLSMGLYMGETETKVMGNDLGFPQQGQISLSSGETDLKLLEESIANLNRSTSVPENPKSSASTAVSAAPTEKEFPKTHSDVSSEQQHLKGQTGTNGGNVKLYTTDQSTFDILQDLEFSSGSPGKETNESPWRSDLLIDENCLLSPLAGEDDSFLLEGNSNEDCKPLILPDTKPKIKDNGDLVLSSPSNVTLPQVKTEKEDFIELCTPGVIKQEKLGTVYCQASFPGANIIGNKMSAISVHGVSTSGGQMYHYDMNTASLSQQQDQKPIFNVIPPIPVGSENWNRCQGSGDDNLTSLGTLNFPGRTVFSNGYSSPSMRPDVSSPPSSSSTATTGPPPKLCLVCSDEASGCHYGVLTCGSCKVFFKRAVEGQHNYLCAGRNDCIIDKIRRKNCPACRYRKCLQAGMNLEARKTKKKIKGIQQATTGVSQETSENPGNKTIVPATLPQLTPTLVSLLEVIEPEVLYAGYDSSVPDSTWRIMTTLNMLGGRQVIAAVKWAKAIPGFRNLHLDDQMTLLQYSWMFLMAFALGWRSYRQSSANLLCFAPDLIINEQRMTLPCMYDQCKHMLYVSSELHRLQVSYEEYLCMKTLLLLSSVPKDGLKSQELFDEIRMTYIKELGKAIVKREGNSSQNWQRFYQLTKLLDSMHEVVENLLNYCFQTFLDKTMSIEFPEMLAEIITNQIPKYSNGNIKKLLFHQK
Sequence of Cytochrome P450 1A2 (Homo sapiens) (P05177 whole entry, looked up): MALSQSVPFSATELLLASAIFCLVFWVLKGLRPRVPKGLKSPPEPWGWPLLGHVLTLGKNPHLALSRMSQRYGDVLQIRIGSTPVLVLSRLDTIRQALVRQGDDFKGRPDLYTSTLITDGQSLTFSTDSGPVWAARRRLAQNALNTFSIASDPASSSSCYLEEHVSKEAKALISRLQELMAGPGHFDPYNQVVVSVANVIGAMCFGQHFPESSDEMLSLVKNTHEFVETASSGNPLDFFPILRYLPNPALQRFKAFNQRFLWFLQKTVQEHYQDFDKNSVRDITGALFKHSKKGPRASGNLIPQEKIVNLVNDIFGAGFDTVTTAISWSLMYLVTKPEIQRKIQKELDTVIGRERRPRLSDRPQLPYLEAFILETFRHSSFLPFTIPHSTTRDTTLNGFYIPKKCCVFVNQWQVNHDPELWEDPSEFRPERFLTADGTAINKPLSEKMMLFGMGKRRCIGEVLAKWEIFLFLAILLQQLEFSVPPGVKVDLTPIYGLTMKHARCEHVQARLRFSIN
Sequence of Pyruvate kinase (Leishmania mexicana) (Q27686 2-499 E452W): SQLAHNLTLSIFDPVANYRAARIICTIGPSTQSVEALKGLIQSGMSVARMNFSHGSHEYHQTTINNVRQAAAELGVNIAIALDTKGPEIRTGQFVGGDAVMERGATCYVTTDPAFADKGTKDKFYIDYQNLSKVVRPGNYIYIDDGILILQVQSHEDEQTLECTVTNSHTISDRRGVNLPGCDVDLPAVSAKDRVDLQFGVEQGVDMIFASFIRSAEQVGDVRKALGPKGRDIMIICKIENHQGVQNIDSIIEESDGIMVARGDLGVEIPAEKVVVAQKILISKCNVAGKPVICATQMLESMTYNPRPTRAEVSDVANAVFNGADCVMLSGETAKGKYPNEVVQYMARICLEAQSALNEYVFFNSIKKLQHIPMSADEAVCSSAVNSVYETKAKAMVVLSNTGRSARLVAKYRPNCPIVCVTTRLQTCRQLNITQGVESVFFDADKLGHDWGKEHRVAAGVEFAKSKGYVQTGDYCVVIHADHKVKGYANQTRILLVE
Sequence of Alpha-galactosidase A (Homo sapiens) (P06280 whole entry, looked up): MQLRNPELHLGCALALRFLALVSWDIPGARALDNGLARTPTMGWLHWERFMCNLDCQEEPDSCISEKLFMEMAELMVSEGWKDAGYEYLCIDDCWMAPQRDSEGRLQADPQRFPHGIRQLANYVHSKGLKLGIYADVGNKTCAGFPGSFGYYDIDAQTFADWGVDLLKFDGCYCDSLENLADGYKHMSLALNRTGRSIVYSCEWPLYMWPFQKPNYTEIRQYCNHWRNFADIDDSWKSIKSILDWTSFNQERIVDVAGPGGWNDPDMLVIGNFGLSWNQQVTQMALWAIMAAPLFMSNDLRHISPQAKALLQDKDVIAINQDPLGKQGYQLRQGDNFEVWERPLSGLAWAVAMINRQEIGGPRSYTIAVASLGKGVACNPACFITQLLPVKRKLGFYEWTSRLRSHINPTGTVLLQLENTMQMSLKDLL

As to `O=c1c(CCc2ccccc2)nc2cnc(N3CCOCC3)nc2n1C[C@H]1CCCO1`, the activity change, negative = inhibition was -13.7% (inactive) in assay [1] (setting [17]), -4.34% (inactive) in assay [2] (setting [17]) and -15.5% (inactive) in assay [8] (at 57.5 µM (top of the series)). Further, in [3] (setting [17]), the activity, negative = inhibition is -10.8% (inactive). Further, the Potency in [4] was > 9.22 µM (inactive); in assay [5] it was > 46 µM (inactive). The Potency result in assay [6] and in assay [7] was “inactive” in each case. In addition, the max response in [8] (setting [18]) was -5.26%; in [8] (setting [19]), -6.55%.
In the case of `O=C(c1ccncc1)N1CCC[C@@]2(CCN(c3cccc(-c4ccccc4)c3)C2)C1`, the activity change, negative = inhibition in assay [1] (setting [17]) is -13.8% (inactive); in assay [2] (setting [17]), -1.5% (inactive); in assay [8] (at 57.5 µM (top of the series)), 1.7% (inactive). For the same compound, the activity, negative = inhibition in [3] (setting [17]) is -6.3% (inactive). In addition, in [5], the Potency is > 46 µM (inactive). Besides, the Potency result in [7] is “inactive”. Moreover, the results for the max response in [8] (setting [18]) and in assay [8] (setting [19]) were 8.47% and 13%, respectively.
With `COc1ccccc1CN1CC[C@@]2(CCCN(C(=O)c3ccco3)C2)C1`, the values for the activity change, negative = inhibition in assay [1] (setting [17]), in [2] (setting [17]) and in assay [8] (at 57.5 µM (top of the series)) were -2.43% (inactive), -21.8% (inactive) and 1.52% (inactive), respectively. The activity, negative = inhibition in [3] (setting [17]) is -8.66% (inactive). In addition, the Potency in assay [5] was > 46 µM (inactive). For the same compound, the Potency entry in assay [6] was “inactive”. For the same compound, the max response in assay [8] (setting [18]) was 4.46%; in [8] (setting [19]), 8.6%.
For `CC[C@@]12CCCN3CCc4c(n(c5ccccc45)C(=O)C1)[C@H]32`, the Potency in assay [9] was 10 µM (active). Further, the activity change, negative = inhibition is -9.8% [at 2.29 µM] (inactive) in assay [9], -5.89% (inactive) in [2] (at 7.69 µM (top of the series)), -3.8% (inactive) in assay [2] (at 17.2 µM (top of the series)) and -0.21% (inactive) in [8] (at 25.7 µM (top of the series)). Further, the activity, negative = inhibition in assay [3] (at 7.69 µM (top of the series)) was 8.55% (inactive); in [3] (at 17.2 µM (top of the series)) it was 14.6% (inactive); in [13] (at 12.8 µM (top of the series), parasite line A), 14.8% (inactive); in assay [13] (at 12.8 µM (top of the series), parasite line B) it was -2.22% (inactive). In addition, the Potency result (in assay [6]; in assay [7]; in assay [11]; in the assay with AS120; in the assay on CP238; with CP265) was “inactive” each time. Besides, the Potency entry in the assay with FAB9 is “inactive”. Further, the max response in assay [8] (setting [18]) was -16.7%; in assay [8] (setting [19]), -14%. For the same compound, the result in assay [10] and in [12] was inactive.
Take `CO[C@]1(NC(=O)CSCC#N)C(=O)N2C(C(=O)O)=C(CSc3nnnn3C)CS[C@H]21`: the activity change, negative = inhibition was 6.3% (inactive) in [1] (at 17.2 µM (top of the series)); 6.07% (inactive) in assay [1] (at 38 µM (top of the series)); -17.5% (inactive) in assay [2] (at 17.2 µM (top of the series)); -10.8% (inactive) in assay [2] (at 38 µM (top of the series)); -1.05% (inactive) in assay [8] (at 25.7 µM (top of the series)). For the same compound, the Potency entry (in assay [9]; in [6]; in assay [11]; in the assay with AS120; in the assay with CP238; in the assay on CP265) was “inactive” in each case. In addition, the Potency result in the assay on FAB9 is “inactive”. The activity, negative = inhibition in assay [3] (at 17.2 µM (top of the series)) was -13.5% (inactive); in assay [3] (at 38 µM (top of the series)), 0.96% (inactive); in assay [13] (at 28.7 µM (top of the series), parasite line A), 11.9% (inactive); in [13] (at 28.7 µM (top of the series), parasite line B), 2.32% (inactive). Besides, the Potency was > 46 µM (inactive) and > 20.6 µM (inactive) in assay [4]; > 46 µM (inactive) and > 20.6 µM (inactive) in [5]. Further, the compound was classed as inactive in assay [14], in assay [15], in [16], in [10] and in [12]. Moreover, the max response is -7.44% in assay [8] (setting [18]) and -5.83% in [8] (setting [19]).
